This is an account of results in PubChem BioAssay (NCI).

Structures are written as SMILES. This is part of a sample that, as a whole, favours compounds with a hit. Of some 79,000 tested, about 15% had one in any assay. Unmarked numbers belong to inactive results. Active and inactive are the calls of the source. Cut-off read from the data, not from the text of the source: active = growth inhibition above about 70%; inactive = the rest.

A short description of experiment [1]: NCI Yeast Anticancer Drug Screen. Data for the rad50 strain (AID 155).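 Note: 0% = growth of vehicle-only cultures of the same strain.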 Particulars: S. cerevisiae rad50 strain growth inhibition; at 50.0 µM; hits give high values. The gist of the method:
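Inhibition values express reduced yeast growth in compound-treated cultures relative to vehicle-treated controls.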

A short description of experiment [2]: NCI Yeast Anticancer Drug Screen. Data for the mec2-1 strain (AID 157). Particulars: S. cerevisiae mec2-1 strain, at 50.0 µM, hits give high values. The procedure, abridged:
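Compounds were applied to mec2-1 yeast cells. Their growth was then compared with that of vehicle-treated cultures to give growth inhibition.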

Experiment [3] can be described thus: NCI Yeast Anticancer Drug Screen. Data for the sgs1 mgt1 strain (AID 161).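 Note: 0% = growth of cultures given vehicle only.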 Conditions: S. cerevisiae sgs1 mgt1 strain, at 50.0 µM, hits give high values. The gist of the method:
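This yeast growth screen uses a strain with defined DNA-repair lesions; compound-treated growth is compared with vehicle-treated growth.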

Experiment [4] can be described thus: NCI Yeast Anticancer Drug Screen. Data for the cln2 rad14 strain (AID 165).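 Note: 0% = growth equal to vehicle treated cultures.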 Conditions: S. cerevisiae cln2 rad14 strain, at 50.0 µM, hits give high values. The gist of the method:
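Strain: cln2 rad14 yeast, altered in cell cycle control and DNA damage repair. Read-out: growth inhibition vs vehicle.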

A short description of experiment [5]: NCI Yeast Anticancer Drug Screen. Data for the bub3 strain (AID 167). Conditions: S. cerevisiae bub3 mutant strain, at 50.0 µM, hits give high values. The procedure, abridged: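 Steps: expose the mutant yeast strain to compound; grow alongside vehicle-treated cultures; measure growth; express inhibition against the vehicle cultures.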
Experiment [6] can be described thus: NCI Yeast Anticancer Drug Screen. Data for the mlh1 rad18 strain (AID 175). Particulars: S. cerevisiae mlh1 rad18 strain growth inhibition; at 50.0 µM; hits give high values. The procedure, abridged:
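A repair-deficient yeast strain is exposed to test compound, and growth is scored relative to vehicle-treated controls.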

For the compound `O=C(NCCCCCCNC(=O)OCOC(=O)NCCCCCCNC(=O)Nc1ccc(SCCO)cc1)Nc1ccc(SCCO)cc1`, the growth inhibition was 15.7% in experiment [1]; 12.4% in experiment [2]; 16.3% in experiment [3]; 21.1% in experiment [4]; 27.2% in experiment [5]; -36.9% in experiment [6].
`Cc1cc(-n2nnc(C(=O)O)c2-c2ccccc2)c2ccc(Cl)cc2n1`: the growth inhibition was -19.1% in experiment [1]; -4.35% in experiment [2]; -12.1% in experiment [3]; -35% in experiment [4]; -8.9% in experiment [5]; 4.1% in experiment [6].
Consider `COC(=O)/C(=N/NC(C)(C)C)C(C(=O)C=C(C)C)C(=O)C(=O)Nc1ccc(Cl)cc1C` (stereo unspecified), for which the growth inhibition in experiment [1] was 2.2%; in experiment [2], -1.55%; in experiment [3] it was -11.2%; in experiment [4] it was -28.9%; in experiment [5], -0.7%; in experiment [6] it was 0.8%.
Take `COc1ccc2nc3cc(Cl)ccc3c(C=O)c2c1`: the growth inhibition in experiment [1] was -0.15%; in experiment [2] it was 7.65%; in experiment [3], 5.75%; in experiment [4], -35.8%; in experiment [5], -4.3%; in experiment [6], -2.25%.
For `CC(=O)Nc1ccc(NC(=O)Nc2cccc(Cl)c2C)cc1`, the growth inhibition was 2.75% in experiment [1]; -0.35% in experiment [2]; 3.05% in experiment [3]; 11.7% in experiment [4]; 17.4% in experiment [5]; 5.3% in experiment [6].
On to `CCOP(=O)(CCP(=O)(CCP(=O)(OCC)OCC)CCP(=O)(OCC)OCC)OCC`, for which the growth inhibition in experiment [1] was -8.05%; in experiment [2] it was 2.5%; in experiment [3], -8.05%; in experiment [4], -30.2%; in experiment [5], -1.55%; in experiment [6] it was -9.2%.
Consider `CCN(CC)c1nc(=O)c(C(=O)C(C)(C)C)c(C(C)(C)C)o1`, for which the growth inhibition is -14.9% in experiment [1]; -39% in experiment [2]; -34.1% in experiment [3]; -11.8% in experiment [4]; -9.15% in experiment [5]; -17.1% in experiment [6].
`Cn1cnc2ncnc(Oc3ccc(Cl)cc3)c21`: the growth inhibition was -13.5% in experiment [1]; -10.3% in experiment [2]; -2.95% in experiment [3]; 4.45% in experiment [4]; -27.1% in experiment [5]; -14.1% in experiment [6].
`CCC(c1ccc(Cl)cc1)N(CC)c1ccccn1` (stereo unspecified): the growth inhibition is 7% in experiment [1]; -0.4% in experiment [2]; 16.6% in experiment [3]; -52.4% in experiment [4]; 3.5% in experiment [5]; -30.2% in experiment [6].
`CCc1cc2c(cc1C(=O)/C=C\c1ccco1)C(C)(C)CCC2(C)C`: the growth inhibition in experiment [1] was 97.2% (active); in experiment [2], 98.2% (active); in experiment [3], 97.5% (active); in experiment [4] it was 96.8% (active); in experiment [5] it was 97.7% (active); in experiment [6], 97.8% (active).
On to `Cc1cc(OCCCCCCC[N+](C)(C)Cc2ccc([N+](=O)[O-])o2)c(C(C)C)cc1Cl`, for which the growth inhibition in experiment [1] was 99.6% (active); in experiment [2], 99.8% (active); in experiment [3] it was 99.8% (active); in experiment [4], 99.6% (active); in experiment [5], 99.5% (active); in experiment [6], 99.7% (active).
Turning to `c1ccc(-c2csc3[n+]2CCN3)cc1`, the growth inhibition is 18.6% in experiment [1]; 13.9% in experiment [2]; 12.8% in experiment [3]; 5.3% in experiment [4]; 2.8% in experiment [5]; 14.2% in experiment [6].
Consider `C=C1CCc2occ(C)c2C2C1C1=C(CC(C)C1=O)C1OC12C` (stereo unspecified), for which the growth inhibition in experiment [1] is 14.9%; in experiment [2], 11.1%; in experiment [3], -2.75%; in experiment [4] it was -22.8%; in experiment [5], 12.4%; in experiment [6], 10.2%.
Take `O=c1c2c([nH]n1-c1ccccc1)-c1ccccc1CS2`: the growth inhibition is 40.2% in experiment [1]; 15.9% in experiment [2]; 37.8% in experiment [3]; 9.55% in experiment [4]; 40.6% in experiment [5]; 28.9% in experiment [6].
For `O=Cc1c(O)nc[nH]c1=O`, the growth inhibition is -23.9% in experiment [1]; -27.9% in experiment [2]; -4.15% in experiment [3]; 6.75% in experiment [4]; -13.4% in experiment [5]; -7.7% in experiment [6].
For the compound `Cc1cccc2c1C(=O)OC2(c1cccc2ccccc12)c1cccc2ccccc12`, the growth inhibition in experiment [1] is -16.4%; in experiment [2] it was 3.9%; in experiment [3] it was 4.5%; in experiment [4], -15.7%; in experiment [5], 0%; in experiment [6], 1.6%.
On to `N#CCc1ccccc1S(=O)(=O)O`, for which the growth inhibition was 13.3% in experiment [1]; -0.75% in experiment [2]; -3.45% in experiment [3]; -9.75% in experiment [4]; 5.05% in experiment [5]; 0.25% in experiment [6].
Take `C/C(=N\NC(=O)C1CCCO1)c1cccc2ccccc12` (stereo unspecified): the growth inhibition in experiment [1] is 3.1%; in experiment [2], 11.5%; in experiment [3], 5.55%; in experiment [4], 17%; in experiment [5], 3.9%; in experiment [6], 3.55%.
For `FC(F)(F)C(F)(F)C(F)(F)C(F)(F)C(F)(F)C(F)(F)C(F)(F)c1noc(C(F)(F)C(F)(F)C(F)(F)C(F)(F)C(F)(F)C(F)(F)C(F)(F)F)n1`, the growth inhibition in experiment [1] is -0.55%; in experiment [2], 6.5%; in experiment [3] it was -5.4%; in experiment [4] it was -5.25%; in experiment [5], 0.85%; in experiment [6], 17.4%.
Take `CNC(CCCC1CCCCC1)C(=O)O` (stereo unspecified): the growth inhibition in experiment [1] is -2.85%; in experiment [2], 5.7%; in experiment [3], -0.15%; in experiment [4] it was 11.4%; in experiment [5], 12.8%; in experiment [6] it was -7.35%.
For the compound `C=C(C)C(=O)OCCN(CC)CC`, the growth inhibition was 33.9% in experiment [1]; -4.15% in experiment [2]; 17.7% in experiment [3]; 23.6% in experiment [4]; 11.4% in experiment [5]; 23.5% in experiment [6].
